KB-V1 MDR tox = qHTS assay for MDR1-selective chemotherapeutics: Primary screen using the drug-selected MDR subline cells KB-V1; KB-V1 MDR cells viability, CellTiter-Glo, 72 h; Potency, µM (doses to about 46.1 µM), actives largely listed as cytotoxic; hit rate 3.4% among 400,000; AID 1347076, 2019; also: % is scaled to controls: 0 for no effect and ±100 for the full control effect; nearly all actives have a fitted effect of over 60% in size
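Drug-selected KB-V1 cells, grown in DMEM lacking phenol red with 10% FBS, receive compound titrations; after three days at 37 degrees C, surviving cell ATP is quantified by CellTiter-Glo luminescence and responses normalized and curve-fitted.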
HT1080 IDH1KD tx = qHTS for induction of synthetic lethality in tumor cells producing 2HG: qHTS for the HT-1080-IDH1KD cell line; HT-1080 IDH1 knockdown viability, ATP luminescence, 48 h; Potency, µM (series often up to 46.1 µM), without a hit: at the top dose activity, negative = toxicity, actives largely listed as cytotoxic; hit rate 2% among 360,000; AID 686971, 2013;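 also: 0% = DMSO wells and -100% = cell-free medium wells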
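Knockdown cells (IDH1KD HT-1080) received compounds 2 h after plating at 750 cells/well and were kept 48 h at 37 °C in 5% FBS RPMI. A CellTiter-Glo luminescence read gave % activity for curve fitting.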
KB-3-1 tox = qHTS assay for MDR1-selective chemotherapeutics: Primary screen using the parental adenocarcinoma cell KB-3-1; KB-3-1 viability, CellTiter-Glo ATP luminescence, 72 h; Potency, µM (highest dose often 46.1 µM), usual class: cytotoxic; hit rate 1.4% among 400,000; also: % is scaled to controls: 0 for no effect and ±100 for the full control effect; nearly all actives have a fitted effect of over 60% in size
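Cytotoxicity in the drug-sensitive parental line KB-3-1 was scored as loss of CellTiter-Glo luminescence following 72 h incubation with compound. Values come from curve fitting of normalized concentration-response data.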
SW480 rereplic = A quantitative high throughput screen for small molecules that induce DNA re-replication in SW480 colon adenocarcinoma cells; SW480 DNA re-replication, Hoechst DNA content imaging, 48 h; Potency, µM (top dose mostly 46.1 µM), for inactives: at the top dose re-replication activation, usual class: activators; hit rate 1.8% among 340,000; AID 624297, 2012; also: % of control where 0% means no effect; nearly all actives have a fitted effect of over 55% in size
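Quantitative HTS format with DMSO vehicle controls; 48 hr drug incubation at 37 C, then 40 min Hoechst staining and scanning imager measurement at 405 nm excitation.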
HT1080-NT tox = qHTS for induction of synthetic lethality in tumor cells producing 2HG: qHTS for the HT-1080-NT fibrosarcoma cell line; HT-1080-NT fibrosarcoma viability, CellTiter-Glo ATP luminescence, 48 h; Potency, µM (highest dose often 46.1 µM), without a hit: at the top dose activity, negative = less viability, most hits filed as cytotoxic; hit rate 1.6% among 360,000;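 also: NT is the 2HG producing partner of a matched IDH1 knockdown line; 0% = DMSO-treated cells and -100% = media-only wells without cells; nearly all actives have a fitted effect of over 55% in size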
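Luminescent CellTiter-Glo readout after 48 hours of compound exposure at 37 degrees C defined viability of HT-1080-NT cells. Activity was normalized to DMSO wells and cell-free media wells; concentration-response curves were fitted and assigned curve classes.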
MCF10A rereplic = A quantitative high throughput screen for small molecules that induce DNA re-replication in MCF 10a normal breast cells; MCF 10A DNA re-replication, Hoechst nuclear intensity, 48 h; Potency, µM (series often up to 46.1 µM), inactives show at the highest dose activity, positive = re-replication, usual class: activators; hit rate 2.9% among 350,000; AID 624296, 2012; also: % of control where 0% means no effect; nearly all actives have a fitted effect of over 50% in size
* marks the source's active call; other numbers are inactive results; i = inactive; ? = inconclusive; . = no result given; [ ] = remark or other dose. Rows were chosen to be rich in hits. Some 8% of all compounds tested hit in one or more screens of this group. Calls follow the shape of the dose curve; as a rule, active = well fitted curve in the direction sought with a large enough effect; inconclusive = small, poorly fitted or top-dose-only effect, or another doubt; inactive = no such curve, though single readings can be large; an effect the other way counts as inactive or inconclusive. Potency is read from the fitted curve at half-maximal effect.

SMILES	KB-V1 MDR tox	HT1080 IDH1KD tx	KB-3-1 tox	SW480 rereplic	HT1080-NT tox	MCF10A rereplic
CN(C)CCCNc1c2ccccc2nc2ccccc12	11.6µM*	5.17µM*	1.64µM*	?	4.11µM*	?
COC(=O)c1cccc(S(=O)(=O)N(Cc2ccco2)Cc2cc3cc(OC)ccc3[nH]c2=O)c1	16.4µM*	-27.7%	i	4.1%	-27.6%	?
COc1ccc(Cl)cc1NC(=O)Cn1cnc2sc(C)c(S(=O)(=O)N3CCN(c4ccccc4OC)CC3)c2c1=O	i	.	i	.	.	.
Cc1ccc(OCCNC(=O)c2cccc(S(=O)(=O)NCc3ccccc3)c2)cc1	8.2µM*	7.31µM*	4.61µM*	6.51µM*	?	6.51µM*
CCCC(=O)NC(c1ccc(N(C)C)cc1)c1ccc2cccnc2c1O (stereo not given)	i	?	?	?	?	?
O=C(/C=C/c1ccccc1)n1cnnc1SC/C=C/c1ccccc1	i	13.4%	i	-3.3%	1.0%	27.4%
COc1ccc(NC(=O)c2cc(C3CCCCN3C(=O)OCCF)on2)c(C)c1 (stereo not given)	i	7.2%	i	.	9.0%	.
O=C(c1ccc([N+](=O)[O-])s1)N1CCN(c2cccc(Cl)c2)CC1	16.4µM*	6.1%	?	?	3.9%	?
O=C(COC(=O)c1cccc(F)c1)NC(=O)NC1CCCC1	?	1.4%	i	-3.5%	6.1%	-2.6%
COc1cc(/C=C(\C#N)c2nc3ccccc3[nH]2)cc(Br)c1OCc1ccccc1	i	?	i	18.4µM*	?	18.4µM*
COC(=O)c1c(C)[nH]c(C(=O)OCc2csc(CC(=O)Nc3ccccc3C)n2)c1C	i	7.2%	i	-2.9%	3.7%	2.7%
Cc1ccc(Nc2nnc(-c3ccc(C)c(S(=O)(=O)N4CCOCC4)c3)c3ccccc23)cc1	i	.	i	.	.	.
CC1=C(C(=O)OCC2CCCO2)C(c2ccccc2OC(C)C)C2=C(CC(c3ccco3)CC2=O)N1 (stereo not given)	i	4.4%	i	?	1.3%	25.7%
CC1(C)Cc2ccccc2C2=NNC(=O)C2=N1	?	7.31µM*	?	8.2µM*	23.1µM*	?
COc1ccc(-c2nnc(N3CCCCC3)c3ccccc23)cc1	11.6µM*	-7.1%	?	-5.5%	-0.8%	-14.2%
CN1CCN(c2ccc(-c3cc(NC=O)c4ncc(-c5ccccc5)n4c3)cc2)CC1	23.1µM*	?	i	.	?	.
CN(C)C(=O)c1ccc(SC(=S)NCc2ccccc2)cc1	?	1.0%	6.51µM*	.	?	.
COc1ccccc1NC(=O)c1cccc(S(=O)(=O)N2CCN(Cc3ccccc3)CC2)c1	i	-1.3%	i	-91.3%	-2.1%	0.1%
COc1ccccc1C(=O)Nc1ccc(OCc2cc(=O)n3ccsc3n2)cc1	i	.	i	.	.	.
O=[N+]([O-])c1c(Nc2ccccc2O)cc(Cl)c2nonc12	?	5.8µM*	?	-4.7%	10.3µM*	-3.4%
CCOC(=O)/C(=N\Nc1ccccc1Cl)N1CCN(Cc2ccccc2)CC1	3.66µM*	-1.6%	i	-0.6%	-4.7%	?
CCC1=NN(C(=O)c2ccc(Br)cc2)C(O)(c2ccc(C)cc2)C1 (stereo not given)	i	-14.8%	i	-0.9%	-17.6%	15.5%
CC(C)NC(=O)C1(C)CSCC(=O)N1Cc1cccc(F)c1 (stereo not given)	i	12.0%	i	.	21.8%	.

Assay outcomes: PubChem BioAssay, National Center for Advancing Translational Sciences (NCATS)
